From PubChem BioAssay (NCI)
About 83,000 compounds went through this panel and 20% of them were active in at least one assay; those are over-represented in the sample as a whole.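 Method: cells in 96-well plates; compound added at one concentration; 48 h incubation; percent growth measured; values under 10 scored active.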 A number with no mark means an inactive call. The source made the active and inactive calls.

Experiments:
Assay in all cases: NCI-60 one-dose screen, 48 h (100 = growth as untreated, 0 = no growth, -100 = all killed)
Settings in all cases: 10 µM unless noted
DU-145 prostate = tested on: DU-145 prostate
K-562 leukemia = tested on: K-562 leukemia
MALME-3M melanoma = tested on: MALME-3M melanoma
MDA-MB-231 breast = tested on: MDA-MB-231 breast
RXF 393 renal = tested on: RXF 393 renal
SF-268 CNS = tested on: SF-268 CNS
SF-295 CNS = tested on: SF-295 CNS
SF-539 CNS = tested on: SF-539 CNS
UACC-257 melanoma = tested on: UACC-257 melanoma
M14 melanoma = tested on: M14 melanoma
HCT-15 colon = tested on: HCT-15 colon
HT29 colon = tested on: HT29 colon
SNB-75 CNS = tested on: SNB-75 CNS
SNB-19 CNS = tested on: SNB-19 CNS
U251 CNS = tested on: U251 CNS
PC-3 prostate = tested on: PC-3 prostate
SK-MEL-5 melanoma = tested on: SK-MEL-5 melanoma
UACC-62 melanoma = tested on: UACC-62 melanoma
LOX IMVI melanoma = tested on: LOX IMVI melanoma
SK-MEL-28 melanoma = tested on: SK-MEL-28 melanoma

| SMILES | growth (DU-145 prostate) | growth (K-562 leukemia) | growth (MALME-3M melanoma) | growth (MDA-MB-231 breast) | growth (RXF 393 renal) | growth (SF-268 CNS) | growth (SF-295 CNS) | growth (SF-539 CNS) | growth (UACC-257 melanoma) | growth (M14 melanoma) | growth (HCT-15 colon) | growth (HT29 colon) | growth (SNB-75 CNS) | growth (SNB-19 CNS) | growth (U251 CNS) | growth (PC-3 prostate) | growth (SK-MEL-5 melanoma) | growth (UACC-62 melanoma) | growth (LOX IMVI melanoma) | growth (SK-MEL-28 melanoma) |
| --- | --- | --- | --- | --- | --- | --- | --- | --- | --- | --- | --- | --- | --- | --- | --- | --- | --- | --- | --- | --- |
| Cc1c(Cn2cc(COc3ccc(Br)cc3)nn2)c(C)c(Cn2cc(COc3ccc(Br)cc3)nn2)c(C)c1Cn1cc(COc2ccc(Br)cc2)nn1 | 104% | 103% | 89.1% | 89.7% | 102% | 97% | 89.6% | 96% | 80.2% | 97.7% | 104% | 92.4% | 81.1% | 89.7% | 91.3% | 87.9% | 98.4% | 76.9% | 35% | 94.1% |
| C[C@@H]1C[C@H]2C(=O)O[C@@H](C)[C@H](NC(=O)[C@H](Cc3cc(F)cc(F)c3)NC(=O)Nc3ccc(C4CC4)cc3F)C(=O)N3CCC[C@H]3C(=O)N3CCCC[C@H]3C(=O)N[C@@H](C)C(=O)N2C1 | 21.8% | 17.5% | 18.5% | -14.4% (active) | -1.09% (active) | 22.5% | -1.67% (active) | 24.7% | 6.5% (active) | 10.7% | 6.12% (active) | 10.5% | 6.49% (active) | 15.8% | 20.3% | 12% | -47.6% (active) | 3.87% (active) | 19.2% | 18.3% |
| CC(C)(C)OC(=O)N1C=C/C(=C\Cn2cc(-c3ccccc3)nn2)CC1 | 88.2% | 41.4% | 65.7% | 75.9% | 91.8% | 81% | 61% | 79.5% | 66% | 56.5% | 86.9% | 99.1% | 78.8% | 73.1% | 91.8% | 82.7% | 36.7% | 65.6% | 76.9% | 72.7% |
| CCCCCCCCCN(CCCCCCCCC)C(C)C(=O)c1ccc2cc(Br)c3ccccc3c2c1 (stereo not given) | 88.6% | 39.2% | 118% | 68.9% | 99.4% | 87.1% | 100% | 81.2% | 98.7% | 55.7% | 47.1% | 30.1% | 84.5% | 92% | 70.9% | 75.2% | 88.5% | 92.8% | 63.9% | 109% |
| [2H]C1([2H])CCN(C(=O)C2CC2)c2cc(NS(=O)(=O)c3ccc(-c4cccc(C(N)=O)c4)cc3)ccc21 | 72% | 20.7% | 39.6% | 42.3% | 48.4% | 51.9% | 19.8% | 23.4% | 47.7% | 86.4% | 90.7% | 13.6% | 11.3% | 41.2% | 29.8% | 34.2% | 15.4% | 21.4% | 39.2% | 43.9% |
| CC[C@@](C)(NC(=O)[C@H](C)NC(=O)CCNC(=O)C(C)(C)NC(=O)[C@H](C)NC(=O)[C@@H]1CCCN1C(=O)[C@@](C)(CC)NC(=O)[C@H](Cc1ccccc1)NC(=O)C1CCCN1C(=O)C(C)(C)NC(=O)C1CCCN1C(=O)C(C)(C)NC(C)=O)C(=O)NCCC(=O)N[C@@H](CC(C)C)C(=O)NC(C)(C)C(=O)NCCC(=O)N[C@@H](CC(C)C)C(=O)NC(C)(C)C(=O)NC(C)(C)C(=O)N[C@@H](CC(C)C)C(=O)NCCC(=O)NCO (stereo not given in full) | -100% (active) | -60.9% (active) | -84.9% (active) | -88.5% (active) | -97.5% (active) | -96.8% (active) | -98.6% (active) | -90% (active) | -95.2% (active) | -88.6% (active) | -99.4% (active) | -70.8% (active) | -96.4% (active) | -87.2% (active) | -99.1% (active) | -94.6% (active) | -100% (active) | -75.3% (active) | -100% (active) | -84.1% (active) |
| COc1ccc(/C=C(/C2=NCCN2)n2ccc3ccccc32)cc1 | 96.2% | 84.3% | 87% | 89.5% | 77.9% | 79.3% | 85.8% | 92.7% | 94.3% | 86.2% | 95.7% | 89% | 65% | 91.6% | 89% | 73.4% | 94.7% | 86.8% | 84.7% | 104% |
| C[C@H]1[C@H](C)CC[C@]2(COC(=O)CCC(=O)O)CC[C@]3(C)C(=CC[C@@H]4[C@@]5(C)CCCNC(C)(C)[C@@H]5CC[C@]43C)[C@H]12 | 79.8% [100 µM] | 48.9% [100 µM] | 77.1% [100 µM] | 45.1% [100 µM] | 53% [100 µM] | 62.5% [100 µM] | 59.1% [100 µM] | 50.9% [100 µM] | 78.5% [100 µM] | 92% [100 µM] | 65.9% [100 µM] | 52.2% [100 µM] | -2.3% [100 µM] (active) | 53.1% [100 µM] | 60.7% [100 µM] | 32.7% [100 µM] | 46.2% [100 µM] | 56.3% [100 µM] | 70.5% [100 µM] | 82.2% [100 µM] |
| C[n+]1c2ccccc2nc2c(N)cc(N)cc21 | 93.5% | 36.4% | 3.51% (active) | 87.3% | 112% | 24.8% | 89.5% | 48.6% | 92.8% | 96% | 110% | 84.7% | 75.2% | -5.7% (active) | 8.86% (active) | 77.6% | 56.9% | 93% | 77.3% | 109% |
| O=C1/C(=C/c2ccc(OCc3ccccc3)cc2)Oc2cc(OCCN3CCCCC3)ccc21 | 91.9% | 9.17% (active) | 67.8% | 80.9% | 60.8% | 77.4% | 92.9% | 69.5% | 90% | 60.8% | 14% | 33.2% | 83% | 94.3% | 69.8% | 74.9% | 61.6% | 61% | 52.3% | 78.4% |
| O=S(=O)(/N=c1/n(-c2ccccc2)nc2n1CCN2C1=NCCN1)c1ccc(-c2ccccc2)cc1 | 108% | 88.6% | 112% | 86.2% | 87.9% | 91.7% | 97.7% | 93.1% | 103% | 106% | 99.4% | 100% | 85% | 97.1% | 92.7% | 93.8% | 90.6% | 109% | 93% | 105% |
| CCOc1cccc2c(NC(C)CCCN(CC)CC)c(C)cnc12 (stereo not given) | 110% | 101% | 116% | 78.7% | 102% | 87.6% | 109% | 102% | 108% | 104% | 99.1% | 85.1% | 67.9% | 102% | 103% | 85.9% | 108% | 108% | 90.2% | 126% |
| Nc1nc(Nc2ccccc2)c2ncn(Cc3cc4c(cc3Br)OCO4)c2n1 | 18.2% | 10.2% | 74.7% | -5.1% (active) | 22.9% | 23.8% | 14% | 1.84% (active) | 58.3% | 15.7% | 6.74% (active) | -34% (active) | 18.8% | 17.3% | 3.29% (active) | 16.2% | -6.17% (active) | 33.6% | 12.9% | 52% |
| O=C(Nc1cc(F)cc2cccnc12)c1cnc(N2CCNCC2)cn1 | 75.2% | 19.8% | 59.6% | 71.8% | 54.1% | 77.4% | 89.3% | 85.5% | 88% | 86.1% | 40.5% | 36.8% | 82.7% | 87.7% | 63.6% | 63% | 91.1% | 101% | 65.8% | 97.4% |
| C=C(C)[C@@H]1CC[C@]2(C)[C@H](CC=C3[C@@H]4[C@@H](C)[C@H](C)CC[C@]4(C(N)=O)CC[C@]32C)[C@@]1(C)CCC#N | -0.419% [100 µM] (active) | 7.42% [100 µM] (active) | -65.5% [100 µM] (active) | -55.4% [100 µM] (active) | -72.2% [100 µM] (active) | 15.2% [100 µM] | 5.51% [100 µM] (active) | -63.1% [100 µM] (active) | -11.4% [100 µM] (active) | -3.77% [100 µM] (active) | 9.25% [100 µM] (active) | -32.6% [100 µM] (active) | -5.4% [100 µM] (active) | 16.2% [100 µM] | -59.3% [100 µM] (active) | 12.2% [100 µM] | -87.9% [100 µM] (active) | -63.9% [100 µM] (active) | -92.9% [100 µM] (active) | -67.8% [100 µM] (active) |
